Source: PubChem BioAssay (Tox21)
Several values for one entry are separate records, joined by “and”; a condition that tells them apart may be missing. Equal entries are not always repeated. Records with an inconclusive call do not appear. A call without a number means that no potency is given here. Some compounds were tested as several samples or in several runs, with calls that do not always agree. Activity calls are given as the source filed them. Unless noted, the call rests on the fitted dose curve.

Experiments:
[1] = Nuclear factor erythroid 2-related factor 2/antioxidant responsive element (Nrf2/ARE) small molecule agonists: qHTS cell viability counter screen in human keratinocytes (AID 1919968; active means well fitted curve in the direction sought with a large enough effect in the repeat runs; an effect the other way counts as inactive or inconclusive; further: nearly all actives have a fitted effect of over 55% in size; further: potency means the concentration at half of the fitted maximal effect)
Summary of the method: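 Viability counter-screen: KeratinoSens reporter cells, DMSO-delivered compounds, 23 h at 37 C, CellTiter-Fluor fluorescence.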

[2] = target: Gonadotropin-releasing hormone receptor (Homo sapiens) (UniProt P30968); assay: Human gonadotropin-releasing hormone receptor (GnRHR) small molecule agonists, calcium flux assay in GnRHR-HEK293 cells (AID 1920063); further: nearly all actives have a fitted effect of over 35% in size
Summary of the method: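 Tox21-format agonist screen using human GnRHR-expressing HEK293 cells and a fluorescent calcium dye; kinetic 3-min fluorescence reading after compound addition, 15-point concentration series run in triplicate.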

[3] = G protein-coupled receptor (GPCR) small molecule agonists, calcium flux assay: HEK293 wild type cell line counter screen (AID 1920065)
Summary of the method: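 In this agonist-mode screen, ATP is the positive control and DMSO the vehicle. Cells grow 18 h before a 1 h dye incubation at 37 C; signal is taken at Ex/Em 480/540 over 3 min.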

[4] = p53 small molecule agonists, cell-based qHTS assay with human liver microsomes (AID 1963577);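 further: p53 response element beta-lactamase reporter cells with liver microsomes plus NADPH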
Summary of the method: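 16 h, 37 C exposure of p53RE-bla cells to compounds with human liver microsomes and NADPH (0.5 mg/mL final each); detection via LiveBLAzer mixture, 2 h dark at room temperature.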

[5] = p53 small molecule agonists, cell-based qHTS assay with rat liver microsomes (AID 1963578)
Summary of the method: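 With rat liver microsomes and NADPH present (0.5 mg/mL final each), p53RE-bla cells are treated with compound for 16 h at 37 C. LiveBLAzer detection mixture is then applied for 2 h at room temperature in the dark.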

[6] = p53 small molecule agonists, cell-based qHTS assay with human liver microsomes: qHTS cell viability counter screen (AID 1963579); further: nearly all actives have a fitted effect of over 45% in size; further: potency means the concentration at half of the fitted maximal effect
Summary of the method: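 In this multiplexed counter screen, the reporter plates were subsequently treated with CellTiter-Glo so that cell viability, reflected by luminescence, could be recorded for p53RE-bla cells dosed 16 h with compounds under microsomal activation (HLM and NADPH).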

[7] = p53 small molecule agonists, cell-based qHTS assay with rat liver microsomes: qHTS cell viability counter screen (AID 1963580); further: nearly all actives have a fitted effect of over 45% in size; further: potency means the concentration at half of the fitted maximal effect
Summary of the method: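 Viability is assessed in parallel with the p53 reporter read: HCT-116 p53RE-bla cells receive compounds plus rat microsomes and NADPH (0.5 mg/mL final apiece), incubate 16 h at 37 C, and then CellTiter-Glo luminescence is recorded.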

[8] = p53 small molecule agonists, cell-based qHTS assay: qHTS cell viability counter screen (AID 1963581); further: nearly all actives have a fitted effect of over 45% in size; further: potency means the concentration at half of the fitted maximal effect
Summary of the method: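 Compounds are pinned onto HCT-116 p53RE-bla cells and left 16 h at 37 C. Following the reporter FRET read, ATP is quantified by CellTiter-Glo luminescence after 30 min at room temperature.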

[9] = p53 small molecule agonists, cell-based qHTS assay (AID 1963582; active means well fitted activation curve with a large enough effect in the signal ratio in the repeat runs, not every such curve was filed as active; the % refers to the signal ratio)
Summary of the method: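 Agonist activity was scored from beta-lactamase FRET fluorescence in p53RE-bla cells treated 16 h at 37 C with compounds in DMSO, substrate incubation being 2 h at room temperature.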

[10] = target: 5-hydroxytryptamine receptor 2A (Homo sapiens) (UniProt P28223); assay: 5-hydroxytryptamine receptor 2A (HTR2A) small molecule antagonists, cell-based qHTS assay (AID 1963586); further: nearly all actives have a fitted effect of over 45% in size
Summary of the method: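 Antagonist-mode intracellular calcium assay: DOI (4 nM) added after 5 min compound pre-incubation at room temperature to dye-loaded HTR2A-CHO cells. Fluorescence followed for 3 min, sampled every second.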

[11] = target: 5-hydroxytryptamine receptor 2A (Homo sapiens) (UniProt P28223); assay: 5-hydroxytryptamine receptor 2A (HTR2A) small molecule agonists, cell-based qHTS assay (AID 1963587); further: nearly all actives have a fitted effect of over 30% in size; further: potency means the concentration at half of the fitted maximal effect
Summary of the method: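 CHO cells stably expressing human HTR2A, plated 18 h, loaded with calcium dye 1 h at 37 C. Agonist mode: compounds added and intracellular calcium fluorescence recorded kinetically for 2 min at 1 sec intervals.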

[12] = target: Muscarinic acetylcholine receptor M1 (Homo sapiens) (UniProt P11229); assay: Cholinergic receptor muscarinic 1 (CHRM1) small molecule antagonists, cell-based qHTS assay (AID 1963588); further: nearly all actives have a fitted effect of over 40% in size; further: potency means the concentration at half of the fitted maximal effect
Summary of the method: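 CHRM1-CHO calcium-flux assay, antagonist mode. Cells were seeded 18 h, dye-loaded 1 h at 37 C and given compound for 5 min at RT, then acetylcholine was added at 50nM. FDSS fluorescence was read 3 min; 15 concentrations, three runs.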

[13] = target: Muscarinic acetylcholine receptor M1 (Homo sapiens) (UniProt P11229); assay: Cholinergic receptor muscarinic 1 (CHRM1) small molecule agonists, cell-based qHTS assay (AID 1963589); further: nearly all actives have a fitted effect of over 35% in size; further: potency means the concentration at half of the fitted maximal effect
Summary of the method: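 Stable CHRM1-CHO cells (human receptor) were incubated 18 h, dye-loaded for 1 h at 37 C and exposed to test compounds for agonist activity, with calcium-dependent fluorescence followed kinetically.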

[14] = cAMP Responsive Elements (CRE) small molecule agonists, cell-based qHTS assay (AID 1963590)
Summary of the method: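 FRET-based beta-lactamase readout (LiveBLAzer B/G, 2 h RT) quantified CRE activation in HEK 293T CRE-bla cells after 3 h treatment with DMSO-dissolved compounds.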

[15] = cAMP Responsive Elements (CRE) small molecule antagonists, cell-based qHTS assay (AID 1963591; active means well fitted inhibition curve with a large enough effect in the signal ratio in the repeat runs, not every such curve was filed as active; the % refers to the signal ratio)
Summary of the method: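 qHTS in CRE-bla HEK 293T cells: compound in DMSO, then 0.25 uM NKH477 (final), 3 h at 37 °C/5% CO2; beta-lactamase FRET read-out after 2 h substrate incubation.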

[16] = target: Beta-2 adrenergic receptor (Homo sapiens) (UniProt P07550); assay: Adrenergic beta2 receptor (ADRB2) small molecule antagonists, cell-based qHTS assay (AID 1963592); further: nearly all actives have a fitted effect of over 50% in size; further: potency means the concentration at half of the fitted maximal effect
Summary of the method: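 Cells (CHO, stable ADRB2 overexpression) incubated 18-20hr at 37C; compounds added from DMSO; agonist mix (1nM isoproterenol, 100uM IBMX, 25uM Ro-20-1724) added; 0.5hr RT; d2-cAMP and anti-cAMP-cryptate added; 1hr RT; 665/615 nm read.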

[17] = target: D(2) dopamine receptor (Homo sapiens) (UniProt P14416); assay: Dopamine D2 receptor (DRD2) small molecule agonists, cell-based qHTS assay (AID 1963594); further: nearly all actives have a fitted effect of over 35% in size
Summary of the method: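 HEK293 cells stably expressing human DRD2, pre-treated with PDE inhibitor Ro20-1724 (0.1 mM final) and compound 10 min at room temperature, then stimulated with NKH477 (200nM […]) for 30 min. cAMP read by HTRF (665/620 nm).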

[18] = target: D(2) dopamine receptor (Homo sapiens) (UniProt P14416); assay: Dopamine D2 receptor (DRD2) small molecule antagonists, cell-based qHTS assay (AID 1963595; active means well fitted inhibition curve with a large enough effect in the signal ratio in the repeat runs, with a control signal flat; the % refers to the signal ratio; further: potency means the concentration at half of the fitted maximal effect)
Summary of the method: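 HEK293 cells stably expressing DRD2 were preincubated with 0.1 mM Ro20-1724, then with compound for 10 min at room temperature. Cells were stimulated with 200 nM NKH477 plus 12 nM quinpirole for 30 min, and cAMP was read by HTRF.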

[19] = target: Beta-2 adrenergic receptor (Homo sapiens) (UniProt P07550); assay: Adrenergic beta2 receptor (ADRB2) small molecule agonists, cell-based qHTS assay (AID 1963593);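 further: CHO cells stably overexpressing human ADRB2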
Summary of the method: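 CHO cells stably over-expressing ADRB2 were plated overnight at 37C, then dosed with compounds plus a stimulation mix containing 100uM IBMX and 25uM Ro-20-1724 for 0.5hr at room temperature. cAMP was measured by HTRF competition, 1hr.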

[20] = target: KiSS-1 receptor (Homo sapiens) (UniProt Q969F8); assay: Human kisspeptin (KISS1R) small molecule agonists, calcium flux assay in KISS1R-HEK293 cells (AID 1920064; active means well fitted curve in the direction sought with a large enough effect in the repeat runs; an effect the other way counts as inactive or inconclusive)
Summary of the method: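 Intracellular calcium mobilization in KISS1R-HEK293 cells was recorded by fluorescence (Ex/Em 480/540) for 3 min following compound addition to cells pre-loaded 1 h with calcium dye.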

5-hydroxytryptamine receptor 2A (Homo sapiens), sequence (P28223 whole entry, looked up): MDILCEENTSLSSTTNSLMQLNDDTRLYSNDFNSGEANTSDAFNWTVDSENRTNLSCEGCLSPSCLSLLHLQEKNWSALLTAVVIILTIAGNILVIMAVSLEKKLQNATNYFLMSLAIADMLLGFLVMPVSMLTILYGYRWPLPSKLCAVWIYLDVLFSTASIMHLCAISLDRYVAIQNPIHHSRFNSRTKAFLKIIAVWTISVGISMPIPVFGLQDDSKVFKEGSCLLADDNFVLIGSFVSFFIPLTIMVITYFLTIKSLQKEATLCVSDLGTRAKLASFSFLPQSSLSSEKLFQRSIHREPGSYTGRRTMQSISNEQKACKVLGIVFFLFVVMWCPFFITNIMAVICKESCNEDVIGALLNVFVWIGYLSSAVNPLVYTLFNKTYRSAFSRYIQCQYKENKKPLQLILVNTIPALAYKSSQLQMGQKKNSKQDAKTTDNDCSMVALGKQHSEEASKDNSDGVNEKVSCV
Muscarinic acetylcholine receptor M1 (Homo sapiens), sequence (P11229 whole entry, looked up): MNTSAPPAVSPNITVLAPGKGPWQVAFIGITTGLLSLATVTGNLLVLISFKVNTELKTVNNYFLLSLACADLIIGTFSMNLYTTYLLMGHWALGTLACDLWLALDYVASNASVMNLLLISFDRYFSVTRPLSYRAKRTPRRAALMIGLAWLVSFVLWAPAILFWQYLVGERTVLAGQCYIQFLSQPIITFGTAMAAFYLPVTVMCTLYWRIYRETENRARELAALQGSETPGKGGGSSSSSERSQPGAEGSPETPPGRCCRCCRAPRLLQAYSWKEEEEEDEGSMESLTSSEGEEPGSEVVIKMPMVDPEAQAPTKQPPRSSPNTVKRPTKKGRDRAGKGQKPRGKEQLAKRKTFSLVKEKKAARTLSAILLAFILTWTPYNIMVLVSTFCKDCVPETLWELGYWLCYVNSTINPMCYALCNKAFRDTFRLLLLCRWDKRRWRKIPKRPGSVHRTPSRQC
Gonadotropin-releasing hormone receptor (Homo sapiens), sequence (P30968 whole entry, looked up): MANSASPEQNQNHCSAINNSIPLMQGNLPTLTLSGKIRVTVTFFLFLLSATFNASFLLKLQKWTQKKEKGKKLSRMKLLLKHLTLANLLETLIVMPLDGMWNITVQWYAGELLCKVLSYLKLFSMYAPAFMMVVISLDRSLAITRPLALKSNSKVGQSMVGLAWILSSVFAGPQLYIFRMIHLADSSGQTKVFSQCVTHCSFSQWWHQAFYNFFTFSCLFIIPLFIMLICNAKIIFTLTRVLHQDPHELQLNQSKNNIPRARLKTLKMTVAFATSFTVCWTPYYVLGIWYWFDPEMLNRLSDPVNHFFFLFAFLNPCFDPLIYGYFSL
D(2) dopamine receptor (Homo sapiens), sequence (P14416 whole entry, looked up): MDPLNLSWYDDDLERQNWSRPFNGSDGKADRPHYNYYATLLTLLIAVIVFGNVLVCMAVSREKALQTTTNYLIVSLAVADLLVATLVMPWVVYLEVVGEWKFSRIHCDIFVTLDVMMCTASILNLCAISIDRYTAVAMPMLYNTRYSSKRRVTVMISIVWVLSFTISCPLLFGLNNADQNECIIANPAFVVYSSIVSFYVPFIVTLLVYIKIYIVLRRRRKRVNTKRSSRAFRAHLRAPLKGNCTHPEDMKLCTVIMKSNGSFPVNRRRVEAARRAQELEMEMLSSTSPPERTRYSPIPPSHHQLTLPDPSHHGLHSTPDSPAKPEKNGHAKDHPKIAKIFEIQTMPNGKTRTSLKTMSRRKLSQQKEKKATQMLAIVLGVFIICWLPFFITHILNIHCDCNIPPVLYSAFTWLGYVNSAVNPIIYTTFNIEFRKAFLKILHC
KiSS-1 receptor (Homo sapiens), sequence (Q969F8 whole entry, looked up): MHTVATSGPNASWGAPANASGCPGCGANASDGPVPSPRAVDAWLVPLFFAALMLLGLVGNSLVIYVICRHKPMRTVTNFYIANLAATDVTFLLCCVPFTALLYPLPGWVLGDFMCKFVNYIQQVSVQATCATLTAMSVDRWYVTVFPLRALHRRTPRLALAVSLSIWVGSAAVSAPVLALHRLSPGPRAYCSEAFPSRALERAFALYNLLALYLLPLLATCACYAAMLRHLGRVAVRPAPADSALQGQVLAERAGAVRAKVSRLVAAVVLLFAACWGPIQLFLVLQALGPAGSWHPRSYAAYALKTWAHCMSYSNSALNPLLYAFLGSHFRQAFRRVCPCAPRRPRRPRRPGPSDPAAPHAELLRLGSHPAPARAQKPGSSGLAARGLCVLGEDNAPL
Beta-2 adrenergic receptor (Homo sapiens), sequence (P07550 whole entry, looked up): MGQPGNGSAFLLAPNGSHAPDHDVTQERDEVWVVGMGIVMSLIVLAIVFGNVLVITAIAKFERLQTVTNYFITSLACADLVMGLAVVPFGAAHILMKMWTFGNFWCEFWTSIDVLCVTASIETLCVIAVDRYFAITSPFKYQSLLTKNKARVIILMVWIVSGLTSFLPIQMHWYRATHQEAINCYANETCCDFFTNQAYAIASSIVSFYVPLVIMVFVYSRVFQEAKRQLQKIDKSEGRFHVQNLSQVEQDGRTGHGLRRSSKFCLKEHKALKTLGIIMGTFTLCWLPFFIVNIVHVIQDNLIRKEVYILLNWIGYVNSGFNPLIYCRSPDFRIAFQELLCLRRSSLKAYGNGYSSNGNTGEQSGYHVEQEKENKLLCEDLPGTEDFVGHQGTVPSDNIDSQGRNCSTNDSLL

| SMILES | Potency [1] | Potency [2] | Potency [3] | Potency [4] | Potency [5] | Potency [6] | Potency [7] | Potency [8] | Potency [9] | Potency [10] | Potency [11] | Potency [12] | Potency [13] | Potency [14] | Potency [15] | Potency [16] | Potency [17] | Potency [18] | Potency [19] | Potency [20] |
| --- | --- | --- | --- | --- | --- | --- | --- | --- | --- | --- | --- | --- | --- | --- | --- | --- | --- | --- | --- | --- |
| COc1ccc(C=O)cc1OC | inactive | inactive | inactive | inactive | inactive | inactive | inactive | inactive | inactive | inactive | inactive | inactive | inactive | inactive | inactive | inactive | inactive | inactive |  |  |
| Cc1ccccc1CCl | inactive | inactive | inactive | inactive | inactive | inactive | inactive | inactive | inactive | inactive | inactive | inactive | inactive | inactive | inactive | inactive | inactive | inactive |  |  |
| Nc1ccc(N=Nc2ccc(-c3ccc(N=Nc4c(S(=O)(=O)O)cc5cc(S(=O)(=O)O)c(N=Nc6ccccc6)c(O)c5c4N)cc3)cc2)c(N)c1 | inactive | inactive | inactive | inactive | inactive | inactive | inactive | inactive | inactive | inactive | 31.6 µM (active) | inactive | inactive | inactive | inactive |  |  |  |  |  |
| CN(C)C(=O)Nc1cccc(C(F)(F)F)c1 | inactive | inactive | inactive | inactive | inactive | inactive | inactive | inactive | inactive | inactive | inactive |  |  | inactive | inactive | inactive | inactive | inactive | inactive |  |
| [CH3][Sn]([CH3])([Cl])[Cl] | inactive | inactive |  |  |  | inactive | inactive | inactive |  | inactive | inactive | inactive | inactive |  | inactive | inactive | inactive | inactive | inactive | inactive |
| Nc1ccc(Cl)cc1N | inactive |  | inactive |  | inactive | inactive | inactive | inactive | inactive | inactive |  | inactive | inactive |  | inactive | inactive | inactive | inactive |  |  |
| C1CN2CCN1CC2 | inactive |  | inactive |  |  | inactive | inactive | inactive |  | inactive | inactive and 54.9 µM (active) | inactive | inactive and 54.9 µM (active) | inactive | inactive | inactive | inactive | inactive | inactive | inactive |
| OCC(O)CO | inactive |  |  | inactive |  | inactive | inactive | inactive | inactive |  |  |  |  |  |  |  |  |  |  |  |
| CN(C)P(=O)(N(C)C)N(C)C | inactive |  | inactive | inactive | inactive | inactive | inactive | inactive | inactive | inactive |  | inactive | inactive | inactive | inactive | inactive | inactive | inactive | inactive | inactive |
| O=C1C2CC=CCC2C(=O)N1SC(Cl)(Cl)Cl (centres undefined) | inactive and 26.9 µM (active) |  | inactive | inactive | inactive | inactive | inactive | inactive | inactive | inactive | 24.1 µM (active) | inactive | inactive and 38.3 µM (active) |  | inactive | inactive | inactive | inactive and 23.9 µM (active) | inactive |  |
| CCCCCCOC(=O)c1ccccc1C(=O)OCCCCCC | inactive |  | inactive | inactive | inactive | inactive | inactive | inactive | inactive | inactive | inactive |  | inactive | inactive | inactive | inactive |  | inactive |  | inactive |
| CCCCCCCC[N+](C)(CCCCCCCC)CCCCCCCC | 5.44 µM (active) and 6.87 µM (active) and 15.4 µM (active) |  |  |  |  | 5.75 µM (active) and 6.47 µM (active) and 25.7 µM (active) | 14.4 µM (active) and inactive and 40.8 µM (active) | 9.11 µM (active) and 2.58 µM (active) and 20.4 µM (active) |  | inactive | inactive | 5.93 µM (active) and inactive and 6.67 µM (active) | inactive |  |  | inactive | inactive | 54.4 µM (active) and inactive and 17.2 µM (active) |  | inactive |
| Nc1ccccc1C(=O)OCCc1ccccc1 | inactive |  |  | inactive | inactive | inactive | inactive | inactive | inactive | inactive | inactive | inactive | inactive |  |  | inactive | inactive | inactive | inactive | inactive |
| CCCC(C)(COC(N)=O)COC(N)=O | inactive |  | inactive | inactive | inactive | inactive | inactive | inactive | inactive | inactive | inactive | 19.9 nM (active) | inactive | inactive | inactive |  | inactive | inactive | inactive | inactive |
| Oc1ccc(Cl)cc1Cc1ccccc1 | 43.3 µM (active) and 31 µM (active) |  | inactive | inactive | inactive |  | 45.7 µM (active) and inactive | inactive | inactive | inactive | 44.2 µM (active) and inactive | inactive | inactive | inactive | inactive | 61.9 µM (active) and inactive | inactive | inactive | inactive | inactive |
